Experimental findings from paper PMC4336329 (PLoS ONE, 2015) are described below.

Molecules are shown by their SMILES. Among all 310,000 compounds or so, about 14,000 (4.5%) showed an effect of 50% or more. Effects have a minus sign here. The sample holds strong results, similar compounds and a random draw of the others, so the mix is not that of the screen.
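Also: peak tail current of the secondary pulse compared with the same well before compound.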

The target of this assay is human ether-à-go-go-related gene (hERG) potassium channel (human, UniProt Q12809). Put plainly: primary screen, population patch clamp on CHO cells stably expressing hERG; higher = less effect of the substance.
Chain of human ether-à-go-go-related gene (hERG) potassium channel (Q12809 whole entry, looked up): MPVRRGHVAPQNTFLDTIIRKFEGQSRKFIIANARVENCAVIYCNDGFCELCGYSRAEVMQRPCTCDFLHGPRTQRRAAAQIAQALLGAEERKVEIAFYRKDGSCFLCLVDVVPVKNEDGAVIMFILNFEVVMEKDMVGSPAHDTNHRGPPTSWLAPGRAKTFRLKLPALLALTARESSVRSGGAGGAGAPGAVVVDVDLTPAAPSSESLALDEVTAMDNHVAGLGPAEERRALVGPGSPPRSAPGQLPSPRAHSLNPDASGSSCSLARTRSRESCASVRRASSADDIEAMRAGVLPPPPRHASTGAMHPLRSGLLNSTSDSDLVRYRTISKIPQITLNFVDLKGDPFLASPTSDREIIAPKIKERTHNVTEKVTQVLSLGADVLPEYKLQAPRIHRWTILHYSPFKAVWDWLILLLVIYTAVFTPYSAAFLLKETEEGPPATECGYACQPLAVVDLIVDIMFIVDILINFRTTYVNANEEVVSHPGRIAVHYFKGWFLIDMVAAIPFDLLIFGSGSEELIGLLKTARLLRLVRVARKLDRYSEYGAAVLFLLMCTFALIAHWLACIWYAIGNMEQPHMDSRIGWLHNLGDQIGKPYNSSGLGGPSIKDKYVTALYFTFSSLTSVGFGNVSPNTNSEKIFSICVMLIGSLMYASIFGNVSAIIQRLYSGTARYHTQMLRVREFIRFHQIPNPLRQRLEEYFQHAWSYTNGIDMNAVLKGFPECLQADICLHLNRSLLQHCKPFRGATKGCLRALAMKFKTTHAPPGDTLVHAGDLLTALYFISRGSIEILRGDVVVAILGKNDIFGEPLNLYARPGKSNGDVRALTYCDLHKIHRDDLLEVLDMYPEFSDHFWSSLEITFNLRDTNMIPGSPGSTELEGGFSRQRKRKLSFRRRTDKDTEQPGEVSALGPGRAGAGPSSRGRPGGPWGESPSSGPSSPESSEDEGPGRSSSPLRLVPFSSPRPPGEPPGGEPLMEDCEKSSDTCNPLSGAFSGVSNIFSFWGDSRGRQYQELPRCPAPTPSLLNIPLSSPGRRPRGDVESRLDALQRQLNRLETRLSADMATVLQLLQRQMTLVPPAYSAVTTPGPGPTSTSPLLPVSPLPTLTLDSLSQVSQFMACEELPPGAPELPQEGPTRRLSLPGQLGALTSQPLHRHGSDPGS
Regarding `COc1ccc(C(=O)N2CCC(C(=O)Nc3cccc(C)c3)CC2)cc1OC`, the “hERG current change (%, negative = inhibition) at 10uM” value is recorded as -38.9%.

As for `C/C(=N\N1CCN(Cc2ccc(Cl)cc2)CC1)c1ccc([N+](=O)[O-])cc1`, the “hERG current change (%, negative = inhibition) at 10uM” value was -72.6%. On to `CC(=O)N1CCN(C(=O)c2ccc(Oc3ccccc3)cc2)CC1`, for which the “hERG current change (%, negative = inhibition) at 10uM” value was 19.1%. With `COC(=O)C1=C(C)N=C2SC(C)C(=O)N2C1c1cccs1` (centres unmarked), the “hERG current change (%, negative = inhibition) at 10uM” value is recorded as 7.16%.

In the case of `COc1ccc(Br)cc1/C=N/N1C(=O)CSC1=S`, the “hERG current change (%, negative = inhibition) at 10uM” value was found to be 17.3%.

`Nc1ccccc1Cl`: the “hERG current change (%, negative = inhibition) at 10uM” value is 10.3%. On to `O=C(CN1C(=O)NC2(CCCC2)C1=O)N1CCN(C(=O)c2ccco2)CC1`, for which the “hERG current change (%, negative = inhibition) at 10uM” value is 4.41%. Next, `COc1ccc(N2CCN(C(=O)CCNS(=O)(=O)c3cccs3)CC2)cc1`: -26%; `COc1ccc(S(=O)(=O)N(Cc2cccnc2)Cc2cc3ccccc3[nH]c2=O)cc1`: -18.6%. Under `COc1cccc(C(=O)Nc2c3c(nn2-c2ccc([N+](=O)[O-])cc2)CS(=O)(=O)C3)c1` stands -53.8%. Under `COc1cc(OC)c(/C=N/NC(=O)c2ccc(Cn3nc([N+](=O)[O-])cc3C)cc2)c(OC)c1` stands -37.1%; under `COc1ccc(/C=N/NC(=O)C(C)Sc2ccccn2)cc1[N+](=O)[O-]` (centres unmarked), -7.8%. Consider `O=C(c1ccc2c(c1)N(Cc1ccc(F)cc1)CCS2)N1CCC2(CC1)OCCO2`, for which the “hERG current change (%, negative = inhibition) at 10uM” value is reported as -57.1%. On to `Cc1nonc1C1CCCN1Cc1cn[nH]c1-c1ccc2c(c1)OCO2` (centres unmarked), for which the “hERG current change (%, negative = inhibition) at 10uM” value is given as -25.6%. For `CC1CCN(CCCn2c(=S)[nH]c3ccccc3c2=O)CC1`, the “hERG current change (%, negative = inhibition) at 10uM” value is -56.9%. Next, `Cc1c(Cl)cccc1NC(=S)/C(=C(\[O-])c1ccc(Cl)s1)[n+]1ccccc1`: 3.76%; `Cc1nn(C)c(Cl)c1CN1CCC(CO)(CCOc2ccccc2)CC1`: -54.7%; `CCc1cc2cccc(C)c2nc1SCC(=O)N1CCN(C(=O)c2ccco2)CC1`: -54.4%. Regarding `O=C1CC2(CCCCC2)Oc2ccc(O)cc21`, the “hERG current change (%, negative = inhibition) at 10uM” value is listed as -11.8%. Next, `Cc1cccc(OCC(O)Cn2c(N3CCCCC3)nc3c2c(=O)[nH]c(=O)n3C)c1` (centres unmarked): 13%. Under `CC(NS(=O)(=O)c1ccccc1)C(c1cccs1)N1CCN(C)CC1` (centres unmarked) stands 5.5%; under `CC1(C)C(=O)Nc2ccccc2N1C(=O)COC(=O)c1ccc(Cl)c(S(=O)(=O)NCc2ccccc2)c1`, -12.8%. `COc1ccccc1S(=O)(=O)Cc1ccc(C(=O)NCCN2CCCC2)o1`: the “hERG current change (%, negative = inhibition) at 10uM” value is -8.12%.

Take `COc1ccc(S(=O)(=O)N2CCN(CC(=O)Nc3ccc(F)c(F)c3)CC2)cc1`: the “hERG current change (%, negative = inhibition) at 10uM” value is listed as -66.4%. Next, `CCc1nnc(SCc2cn3c(C)cc(C)nc3n2)n1N`: 13.5%.

Regarding `COc1cccc(NC(=O)N2CCCC2C(=O)NC2CC2)c1` (centres unmarked), the “hERG current change (%, negative = inhibition) at 10uM” value is reported as 3.61%. As for `COc1ccc(/C=N/NC(=O)CN(c2ccc(OC)cc2)S(=O)(=O)c2ccccc2)cc1`, the “hERG current change (%, negative = inhibition) at 10uM” value stood at -7.15%. Next, `C/C(O)=C/c1nc2ccccc2[nH]c1=O`: -5.26%; `Cc1ccccc1NC(=O)C[n+]1cc(-c2ccccc2)n2c1CCC2.[Cl-]`: 12.9%; `CN1CCCN(c2ccc([N+](=O)[O-])nc2)CC1`: 2.45%. For the molecule `Cc1ccccc1OCC(O)CN1CCN(c2ccccn2)CC1.Cl` (centres unmarked), the “hERG current change (%, negative = inhibition) at 10uM” value came out at -48.8%. In the case of `O=C(NCCN1CCN(C(=O)c2ccc(F)cc2)CC1)c1ccc(F)cc1`, the “hERG current change (%, negative = inhibition) at 10uM” value was -70.1%. Under `CCc1ccc2c(CSc3nnnn3C)cc(=O)oc2c1` stands -68.1%. Under `CC(=O)Nc1ccc(NC(=O)C(C)Sc2nc3ccccc3c(=O)n2CC2CCCO2)cc1` (centres unmarked) stands 7.41%.

Consider `CC(=O)C1=C(C)Nc2ncnn2C1c1ccc(Cl)cc1Cl` (centres unmarked), for which the “hERG current change (%, negative = inhibition) at 10uM” value is 2.23%. Take `O=C(c1ccc(NS(=O)(=O)c2cccs2)cc1)N1CCOCC1`: the “hERG current change (%, negative = inhibition) at 10uM” value is 14.4%. Under `Cc1cc(OCC(=O)NCCc2c[nH]c3ccccc23)c2c(C)c(C)c(=O)oc2c1` stands 3.37%; under `OCCn1ccc(-c2ccccc2OCc2ccc(F)cc2)n1`, 4.9%; under `COc1cc(/C=C/C(=O)OCC(=O)NCc2ccco2)ccc1O`, 3.65%.

As to `O=C(CCC(=O)N1CCOCC1)c1ccc(F)cc1`, the “hERG current change (%, negative = inhibition) at 10uM” value amounted to 36.5%. For the molecule `Nc1c(NCc2ccccc2)c(=O)c1=O`, the “hERG current change (%, negative = inhibition) at 10uM” value worked out at -6.37%. Under `COc1cc2c(cc1OC)C(CC(=O)O)N(C(=O)CC1CCCC1)CC2` (centres unmarked) stands 20.6%; under `Cc1cccc(N2CCN(C(=O)C3COc4ccccc4O3)CC2)c1C` (centres unmarked), -17.4%. Under `CC1(C)N=C(/C=N/O)CN1O` stands 11.7%; under `Cc1cc(C)n(-c2nnc(C)n2NS(C)(=O)=O)n1`, 14.6%; under `O=C(COC(=O)c1cc(-c2ccco2)nc2ccccc12)NCc1ccccc1`, -11.3%. Next, `CCOc1cc(C(=O)N2CCC(CC3CC(c4ccccc4)=NO3)(C(=O)NCc3ccc(OC)cc3)CC2)cc(OCC)c1OCC` (centres unmarked): -8.88%; `CC(=O)n1cc([C@@H]2C=C(C(=O)Nc3ccccc3)O[C@H](OCCCCO)C2)c2ccccc21`: -54.5%; `O=C1C2CCCN2C(=O)N1CCCCN1CCN(c2ccccc2)CC1` (centres unmarked): -21.6%. Regarding `O=C(c1ccc(COc2ccc(Br)cc2)o1)N1N=C(C(F)F)CC1(O)C(F)F` (centres unmarked), the “hERG current change (%, negative = inhibition) at 10uM” value is 2.57%.

Regarding `CCCc1cc2c(cc1NC(=O)c1ccc(C(C)(C)C)cc1)OCO2`, the “hERG current change (%, negative = inhibition) at 10uM” value worked out at -13.8%. Next, `Nc1ccc(-n2cnc3cc([N+](=O)[O-])ccc32)cc1`: 1.35%; `Cc1cc(NN)nc(Cc2ccccc2)n1`: 10.2%. Next, `Nc1c2c(nc3c1CCCC3)CCCC2.O=C(O)c1cc[nH]c(=O)c1`: -10.1%; `CC(=O)N1N=C(c2ccc(C)cc2)OC1c1ccc(Br)cc1` (centres unmarked): 27.8%. Next, `CCOc1ccc(-c2nnc(SCC(=O)N(CC)CC)n2N)cc1`: 5.1%; `O=C(CSc1ncnc2[nH]ncc12)Nc1nc(-c2ccc(F)c(F)c2)cs1`: 44.7%.

Take `CN1CCN(C(=O)/C(=C/c2ccc(F)cc2)c2ccsc2)CC1.Cl`: the “hERG current change (%, negative = inhibition) at 10uM” value is on record as -70.1%. Next, `O=C(CCCN1C(=O)c2ccccc2C1=O)NCCCN1CCOCC1`: 20.3%.
